This is an account of results in PubChem BioAssay.

SMILES strings stand for the structures. Calls of active or inactive are those of the source. Unless noted, no rule for the calls is given here.

A short description of experiment [1]: HepG2 liver cancer cell viability effects, profiling panel, resazurin fluorescence, 24 h, PK04 Diversity Set (AID 1172). Also: test concentration not given here. The conditions noted are these: higher = more signal. For orientation: Resazurin is reduced to fluorescent resorufin, in cell work by metabolically active cells.
Experiment [2] is described as follows: basal S. cerevisiae growth modulation, no modifier, primary screen, OD600, strain BY4716, 24 h, basal condition (AID 1173). The conditions noted are these: OD600, 24 h, higher = more signal, called active from +8 up or from −8 down.
The nature of experiment [3]: MM1S myeloma cell viability, profiling panel, resazurin fluorescence, basal, 24 h, PK04 Diversity Set (AID 1174).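 Also: MM1S multiple myeloma cell line; test concentration not given here.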 The conditions noted are these: higher = more signal, called active from +8 up or from −8 down.
Experiment [4] deals with Dihydroorotate dehydrogenase (quinone), mitochondrial (Plasmodium falciparum (isolate 3D7)) (UniProt Q08210). Kind of experiment: PfDHODH enzyme inhibitors, primary screen, biochemical, C-terminal His tag, absorbance 600 nm (AID 1175).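 Also: recombinant parasite enzyme with a five histidine tag at its C terminus; test concentration not given here.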 The conditions noted are these: DCIP absorbance 600 nm, higher = more signal, called active from +8 up or from −8 down.
The nature of experiment [5]: P. aeruginosa biofilm formation inhibitors, primary screen, strain PAO1, LB-PBS medium, absorbance 600 nm (AID 1176). Also: test concentration not given here. The note with it: P. aeruginosa PAO1 growth/biofilm, A600, 12 h; higher = more signal.
Experiment [6] in a line: S. cerevisiae RM11-1a growth modifiers, primary screen, strain RM11-1a, OD600, basal, 24 h (AID 1177).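 Also: cultures grown under basal conditions with no added stressor; test concentration not given here.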 The conditions noted are these: OD600, 24 h, higher = more signal, called active from +8 up or from −8 down.
Experiment [7] is described as follows: E. coli acrAB mutant growth effects, primary screen, E. coli filamentation inducers, strain DRC39, OD650, 24 h (AID 1178).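 Also: growth measured as culture turbidity by optical density at 650 nm; test concentration not given here.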 The conditions noted are these: higher = more signal, called active from +8 up or from −8 down.
The nature of experiment [8]: E. coli acrAB mutant growth effects, primary screen, E. coli filamentation inducers, strain DRC39, OD650, 48 h (AID 1179).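 Also: screen aims at cell division blockers that make cells filament.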 The conditions noted are these: E. coli DRC39 delta-acrAB growth, higher = more signal, called active from +8 up or from −8 down.
Experiment [9] can be described thus: RPMI8226 myeloma cell viability, profiling panel, resazurin fluorescence, basal, 24 h, PK04 Diversity Set (AID 1180).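 Also: RPMI8826 multiple myeloma cell line at 5000 cells per well; test concentration not given here.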 The note with it: higher = more signal.
Experiment [10] has as its target E3 ubiquitin-protein ligase XIAP (Homo sapiens) (UniProt P98170). Put plainly: XIAP binders, primary screen, biophysical, small-molecule microarray, fluorescence 635 nm (AID 1181).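 Also: score merges 667 nm emission and signal to noise over triplicate slides.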 The note with it: small-molecule microarray binding, higher = more signal.

Dihydroorotate dehydrogenase (quinone), mitochondrial (Plasmodium falciparum (isolate 3D7)), sequence (Q08210 whole entry, looked up): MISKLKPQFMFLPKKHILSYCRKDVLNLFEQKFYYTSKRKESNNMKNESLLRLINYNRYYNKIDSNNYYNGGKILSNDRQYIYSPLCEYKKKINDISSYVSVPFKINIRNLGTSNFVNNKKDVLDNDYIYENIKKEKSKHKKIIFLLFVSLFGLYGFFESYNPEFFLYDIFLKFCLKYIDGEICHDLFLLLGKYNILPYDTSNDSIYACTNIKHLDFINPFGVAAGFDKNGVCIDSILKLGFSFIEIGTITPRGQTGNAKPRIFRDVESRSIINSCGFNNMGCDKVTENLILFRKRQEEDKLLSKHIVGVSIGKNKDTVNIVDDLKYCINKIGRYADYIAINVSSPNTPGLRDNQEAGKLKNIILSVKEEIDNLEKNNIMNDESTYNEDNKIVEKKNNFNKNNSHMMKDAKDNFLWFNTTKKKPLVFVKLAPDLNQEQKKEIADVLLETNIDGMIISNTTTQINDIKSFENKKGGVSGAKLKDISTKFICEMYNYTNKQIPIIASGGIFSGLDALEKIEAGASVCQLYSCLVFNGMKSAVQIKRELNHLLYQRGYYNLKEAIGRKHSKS
E3 ubiquitin-protein ligase XIAP (Homo sapiens), sequence (P98170 whole entry, looked up): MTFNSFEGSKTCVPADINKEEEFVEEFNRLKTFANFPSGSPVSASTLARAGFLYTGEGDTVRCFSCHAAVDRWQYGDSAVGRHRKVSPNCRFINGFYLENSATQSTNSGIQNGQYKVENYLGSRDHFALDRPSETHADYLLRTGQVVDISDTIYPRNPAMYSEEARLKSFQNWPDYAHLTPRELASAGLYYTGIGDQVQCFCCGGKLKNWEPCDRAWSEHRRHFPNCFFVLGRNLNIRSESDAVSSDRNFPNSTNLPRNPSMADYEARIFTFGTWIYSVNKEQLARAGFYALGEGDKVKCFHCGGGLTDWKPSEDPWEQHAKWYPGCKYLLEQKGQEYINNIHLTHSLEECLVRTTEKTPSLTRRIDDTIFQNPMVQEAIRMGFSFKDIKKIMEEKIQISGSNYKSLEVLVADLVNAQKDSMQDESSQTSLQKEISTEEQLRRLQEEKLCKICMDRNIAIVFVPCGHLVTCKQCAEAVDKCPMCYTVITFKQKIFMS

As for `CCOC(=O)[C@H](CC(C)C)NC(=O)CCC1CC(OC(=O)NCCc2ccc(F)cc2)CC2(CCCC(COC(=O)NCc3cccc4ccccc34)O2)O1` (stereo not given in full), the z-score in experiment [1] was 0.682; in [2], -1.9 (inactive); in experiment [3], 1.28 (inactive); in [5], 0.168 (inactive); in [6], -0.186 (inactive); in [7], 0.424 (inactive). Also, the z-score in [8] is -0.435 (inactive); in [9] it was 1.3. Also, the results for the composite z-score in experiment [4] and in experiment [10] were 0.0103 (inactive) and -0.0939, respectively.
Turning to `CC(=O)OC[C@H]1O[C@@H](ON=C(C)C)[C@H](OC(C)=O)[C@@H](OC(C)=O)[C@@H]1OC(C)=O`, the z-score is 0.199 in [1]; 0.515 (inactive) in experiment [2]; -0.0437 (inactive) in experiment [3]; 0.569 (inactive) in experiment [5]; 0.0958 (inactive) in experiment [6]; -0.308 (inactive) in experiment [7]. Moreover, the z-score in [8] is -2.31 (inactive); in experiment [9] it was -0.0678. Besides, the composite z-score in experiment [4] is -0.696 (inactive); in experiment [10], 0.0478.
With `COC(=O)[C@H](C)NC(=O)CCC1CC(OC(=O)NCCc2ccc(F)cc2)CC2(CCCC(COC(=O)NCCc3ccccc3OC)O2)O1` (stereo not given in full), the z-score in [1] is 0.185; in experiment [2] it was 0.292 (inactive); in experiment [3], 0.173 (inactive); in experiment [5], 0.119 (inactive); in [6] it was 0.878 (inactive); in experiment [7], 0.636 (inactive). Moreover, the values for the z-score in experiment [8] and in [9] were -0.487 (inactive) and 0.833, respectively. Further, the composite z-score is 0.098 (inactive) in experiment [4] and -0.0615 in experiment [10].
Regarding `C=CC[C@@H]1C=C[C@H](ON=C(C)CCN2CCCc3nc(C)c(C)cc32)[C@@H](CO)O1`, the z-score was 0.394 in experiment [1]; 0.529 (inactive) in experiment [2]; -0.0956 (inactive) in experiment [3]; 0.936 (inactive) in experiment [5]; 0.662 (inactive) in experiment [6]; 0.382 (inactive) in experiment [7]. The z-score in [8] was -0.0088 (inactive); in experiment [9], -0.0021. Besides, the results for the composite z-score in experiment [4] and in [10] were -0.267 (inactive) and 1.07, respectively.
In the case of `CC(=O)OC[C@H]1O[C@H](CC=NOCC[C@@H]2C=C[C@H](OC(C)=O)[C@@H](COC(C)=O)O2)C=C[C@@H]1OC(C)=O`, the z-score in [1] was 0.149; in [2], 0.0167 (inactive); in [3], 0.0092 (inactive); in experiment [5] it was 0.229 (inactive); in experiment [6], 0.0282 (inactive); in [7], 0.847 (inactive). The z-score in experiment [8] was 0.66 (inactive); in experiment [9], 0.117. Moreover, the composite z-score in [4] was -0.0986 (inactive); in experiment [10], 0.287.
`O=C1C[C@@H](O)[C@@H](O)[C@@H]2[C@@H]3C(=O)N(c4ccc(F)cc4F)C(=O)[C@@H]3CC[C@H]12`: the z-score in experiment [1] is -0.635; in experiment [2], 0.021 (inactive); in [3] it was -0.175 (inactive); in [5], 0.471 (inactive); in experiment [6] it was -0.304 (inactive); in experiment [7] it was -0.297 (inactive). The z-score in experiment [8] was -1.31 (inactive); in [9] it was -0.413. In addition, the figures for the composite z-score in experiment [4] and in [10] were -0.0528 (inactive) and -0.214, respectively.
In the case of `COC(=O)CC=C[C@@H](C)[C@@H](C=NOC(C)CN1CCCc2nc(C)c(C)cc21)NS(=O)(=O)c1ccc(C)cc1` (stereo not given in full), the z-score was -0.566 in [1]; 0.21 (inactive) in experiment [2]; -0.47 (inactive) in [3]; 0.253 (inactive) in experiment [5]; 0.253 (inactive) in [6]; 0.157 (inactive) in experiment [7]. The results for the z-score in experiment [8] and in experiment [9] were -0.0007 (inactive) and -1.32, respectively. Also, the composite z-score in [4] is 0.899 (inactive); in experiment [10], 0.222.
As to `COc1ccc(O[C@H]2C=C[C@@H](C#Cc3ccccc3)O[C@@H]2CO)cc1`, the z-score is 0.124 in experiment [1]; -10.4 (active) in experiment [2]; -1.24 (inactive) in experiment [3]; 0.0372 (inactive) in experiment [5]; -0.76 (inactive) in experiment [6]; 0.633 (inactive) in [7]. Moreover, the z-score in [8] was 0.14 (inactive); in experiment [9], -0.021. The figures for the composite z-score in experiment [4] and in experiment [10] were -0.759 (inactive) and -0.0412, respectively.
Turning to `CC(CCC(=O)OC[C@H]1O[C@H](C#Cc2ccccc2)C=C[C@@H]1Oc1ccc(C)cc1)=NOC(C)CN1CCCc2nc(C)c(C)cc21` (stereo not given in full), the z-score was -0.374 in experiment [1]; -0.525 (inactive) in experiment [2]; -0.541 (inactive) in experiment [3]; 0.335 (inactive) in experiment [5]; 0.797 (inactive) in experiment [6]; 0.879 (inactive) in experiment [7]. Also, the z-score in experiment [8] was -0.41 (inactive); in experiment [9] it was -0.0206. Moreover, the composite z-score is 0.589 (inactive) in experiment [4] and 0.257 in experiment [10].
Consider `COC(=O)[C@@H]1CC[C@H](C)[C@@H](c2ccc(C)cc2)N1C(=O)c1ccc(C=NO[C@@H](C)c2cc(-c3c(C)cc(C)cc3C)no2)cc1`, for which the z-score in experiment [1] was -0.726; in [2] it was 1.36 (inactive); in experiment [3], -0.321 (inactive); in [5], -0.925 (inactive); in [6] it was 0.378 (inactive); in experiment [7], 0.218 (inactive). Also, the results for the z-score in [8] and in experiment [9] were 1.04 (inactive) and 0.0524, respectively. Also, the composite z-score was 0.502 (inactive) in [4] and -0.238 in [10].
In the case of `C[C@@H](c1ccccc1)N1C(=O)[C@H]2[C@H]3[C@H](O)[C@H](O)CC(=NOC[C@@H](O)COCc4ccco4)[C@H]3CC[C@H]2C1=O`, the z-score is -0.259 in experiment [1]; -0.123 (inactive) in experiment [2]; 0.899 (inactive) in experiment [3]; 0.118 (inactive) in experiment [5]; -0.286 (inactive) in experiment [6]; -0.501 (inactive) in [7]. Moreover, the z-score is -0.267 (inactive) in experiment [8] and 0.0536 in [9]. For the same molecule, the composite z-score is -0.222 (inactive) in [4] and -0.102 in [10].
In the case of `CCOC(=O)NN=C1C[C@@H](O)[C@@H](O)[C@@H]2[C@@H]3C(=O)N(C[C@@H]4CCCO4)C(=O)[C@@H]3CC[C@H]12`, the z-score in experiment [1] is 0.0254; in [2], 0.197 (inactive); in experiment [3] it was -0.841 (inactive); in experiment [5], -0.495 (inactive); in [6] it was -0.396 (inactive); in experiment [7] it was 0.213 (inactive). The z-score is 0.626 (inactive) in experiment [8] and -0.248 in [9]. Also, the composite z-score was -1.36 (inactive) in [4] and -0.02 in [10].
`CSCC[C@@H]1NC(=O)CC=C[C@@H](C)COC(=O)[C@H](C)COC1=O`: the z-score in [1] was 0.376; in experiment [2], -1.59 (inactive); in experiment [3], 0.745 (inactive); in experiment [5], 0.483 (inactive); in experiment [6] it was -2.43 (inactive); in experiment [7], 1.17 (inactive). Moreover, the z-score in experiment [8] was -0.216 (inactive); in experiment [9], -0.135. For the same molecule, the figures for the composite z-score in [4] and in experiment [10] were -0.766 (inactive) and 0.418, respectively.
On to `COc1ccc(OC[C@H]2CN3[C@@H](CC[C@@H](C)[C@@H]3c3ccc(Br)cc3)C(=O)O2)cc1`, for which the z-score in [1] was -0.699; in experiment [2], -1.63 (inactive); in [3] it was 0.649 (inactive); in experiment [5], -1.52 (inactive); in experiment [6], -0.13 (inactive); in [7] it was -1.87 (inactive). The values for the z-score in experiment [8] and in experiment [9] were -1.35 (inactive) and -0.134, respectively. Further, the composite z-score was 0.217 (inactive) in [4] and -0.129 in [10].
